Source: the supplement of paper PMC3334620
Whole data set: some 33,000 sequences, median “E-score (-0.5 to 0.5)” near -0.0059, cut for the highest 2% near 0.26. The list comes from a sample in which the highest values are over-represented; it also holds similar and randomly drawn sequences.

molecular target: T1, Cin5 (UniProt P40917); experiment: PBM E-score (8-mer binding enrichment) (E-score (-0.5 to 0.5)); higher = stronger / more preferred TF binding; details: protein concentration: 100 nM; construct: GST-full length
T1 sequence: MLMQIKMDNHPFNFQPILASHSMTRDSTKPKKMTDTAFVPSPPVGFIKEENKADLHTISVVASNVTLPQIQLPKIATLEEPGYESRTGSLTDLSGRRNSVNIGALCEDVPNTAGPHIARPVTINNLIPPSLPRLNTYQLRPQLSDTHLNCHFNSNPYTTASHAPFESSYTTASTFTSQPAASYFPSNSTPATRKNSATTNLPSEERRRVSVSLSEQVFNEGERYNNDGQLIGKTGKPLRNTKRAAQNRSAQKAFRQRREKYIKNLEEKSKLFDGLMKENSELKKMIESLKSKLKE
How it was run: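 Masliner-normalised scans of fluorescent anti-GST signal were the basis for scoring. That signal came from GST-tagged yeast transcription factors applied at about 100-200 nM to double-stranded universal all-10-mer Agilent arrays on fresh or once-stripped slides. Each ungapped eight-base word, pooled with its reverse complement, received an E-score from the Universal PBM Analysis Suite.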

Sequence	PBM E-score
AAACCAAT	0.188
GAGCTTTA	-0.0441
ATTGGGTG	0.282
CCGCTTAA	0.103
ATAAGGCG	0.0483
AAATCCAC	0.0254
ACTATGTC	-0.0438
AGCTTATG	0.296
TAATCGCA	0.294
AAAGCGCA	-0.0252
ATTAGGTA	0.271
AGGTTCTC	-0.153
ATCATAAT	0.327
AACGCCAA	-0.0074
ATTATCTG	0.152
ATTATCCG	0.289
ATGTACAA	0.0216
CAATTAAC	0.134
CTAAGCAA	0.076
CTTCGTAA	0.0958
ATCAATTA	0.317
CCCAGGCC	-0.308

Sequence	PBM E-score
AATGATTA	0.335
TAATAACA	0.146
GTCTATTA	0.0891
CTAAATAA	0.0261
AATAATTC	0.261
ACCGGCGC	0.0762
GCCTAACC	-0.12
TCTTAGAA	0.0741
AATATTTA	0.217
ACATTATG	0.106
CCACCGGA	0.0953
CTTAATAA	0.267
AAACATGC	0.0556
CTTGAATA	0.0347
CAGCTATC	-0.0573
CGGAAATC	0.137
ATATCATG	0.0651
GTATTGTA	0.274
GATATTCA	0.0685
ACCTTAGA	0.0107
AGCGGTAT	0.158
ATTAGGTC	0.271

Sequence	PBM E-score
AAAGAGCG	0.0467
GACCGCCA	-0.0859
CGCGTATC	0.06
GGGACATA	0.0818
ACACTCAC	0.066
GCGAGACC	-0.127
ATCGTAAT	0.385
CTATAAGA	0.0762
AAAGATTA	0.249
TAATGTGA	0.292
AATTATCC	0.133
CTCATTAA	0.175
GAGGTTAA	-0.0963
CCCACAGC	-0.192
AAAGCGTC	-0.113
TAGATCCA	-0.00386
ACTATAAT	0.27
ATCACATG	0.00787
CAACGACC	-0.0159
AGGCTTGA	-0.0503
AGGCTTAT	0.152
TCCCAGAA	-0.129

Sequence	PBM E-score
TACTGCCA	0.0854
ATGCATCA	0.287
AAGGAAAT	0.0752
CTTTTGGA	-0.0744
AGGCGGCG	-0.0941
ATGATAAT	0.272
ACAATCAG	0.134
CCTCAATA	-0.0429
TCTGGGCA	-0.124
CTGACATA	0.153
GTACTCTA	-0.0538
AATCTCCG	0.0667
CAGACGAC	-0.168
TATAGCAA	0.134
ACAATTGT	0.188
CAAATATA	0.166
CAGCGCAA	0.0372
CATTGCAA	-0.0643
TCACCTAA	0.142
ACCCACAT	0.0905
GTTATGTA	0.276
GGTTCCCA	-0.0888
